# HDAC3 inhib = blocks human histone deacetylase 3. 320,000 compounds, 0.15% hits. AID 2718. recombinant HDAC3, fluorogenic peptide/trypsin coupled, fluorescence. inhibition, % at 8.3 µM; in the data active = inhibition above about 26%, passing the limit was not always enough; inconclusive = no clear call, values can overlap the other calls
# Target sequence (O15379 whole entry, looked up): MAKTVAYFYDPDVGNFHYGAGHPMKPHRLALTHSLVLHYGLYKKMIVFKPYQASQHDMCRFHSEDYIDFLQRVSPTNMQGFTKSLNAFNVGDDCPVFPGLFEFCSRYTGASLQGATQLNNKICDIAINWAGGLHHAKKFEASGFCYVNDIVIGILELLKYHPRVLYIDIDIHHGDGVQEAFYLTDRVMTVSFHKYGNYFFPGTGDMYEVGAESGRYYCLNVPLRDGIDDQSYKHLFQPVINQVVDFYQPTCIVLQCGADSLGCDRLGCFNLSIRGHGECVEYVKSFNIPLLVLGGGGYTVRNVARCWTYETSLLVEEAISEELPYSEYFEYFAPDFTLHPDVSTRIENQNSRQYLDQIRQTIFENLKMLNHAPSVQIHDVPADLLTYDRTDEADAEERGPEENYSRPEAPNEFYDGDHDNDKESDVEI
# IDE act = boosts human insulin-degrading enzyme activity in HEK cells; 340,000 compounds, 0.073% hits; activation, % at 5.96 µM; FAbeta-B cleavage, fluorescence polarization; 0% vehicle, 100% cell-free pure enzyme wells; P14735;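 active = activation above the mean of all tested compounds plus 3 SD, set per screening campaign, cut at about 17% in these data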
# LANA-H2A inh = blocks KSHV LANA binding to histone H2A/H2B. Q9QR71. cell-free LANA-H2A/H2B peptide, fluorescence polarization. inhibition, % (concentration not given with the values). 320,000 compounds, 0.6% hits. AID 2629; in the data active = inhibition mostly above about 10%, no sharp cut-off; inactive = mostly below about 6.7%
# SUMO Mot1 rescue = SUMOylation pathway inhibition by Mot1-301 growth rescue; AID 2716; growth rescue, % at 18.8 µM; 320,000 compounds, 1% hits; S. cerevisiae Mot1-301 growth rescue, ATP luminescence, 38.5C; percent above DMSO median, 100 means doubled;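 active = every valid replicate shows activation above 250% relative to neutral control wells; inactive = the rest, any valid replicate at or below 250%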;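 note: OY570 slx delta 5 strain wells were the positive control but not used for scaling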
# IDE cell inh = inhibits human insulin-degrading enzyme in HEK cells | P14735 | FAbetaB cleavage, fluorescence polarization | inhibition, % at 5.59 µM | 320,000 compounds, 0.41% hits;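 active = percent inhibition above the average of all tested compounds plus 3 SD, set per screening campaign, cut at about 16% in these data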;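 note: IDE supplied by intact live HEK cells; FP after avidin binding of uncleaved biotin substrate so inhibition keeps polarization high; 0% = DMSO wells and 100% = 60 µM reference IDE inhibitor Ii1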
# Mot1 SUMO dose = SUMO pathway inhibitors in yeast Mot1-301 growth; shares compounds with SUMO Mot1 rescue; S. cerevisiae Mot1-301 galactose growth, ATP luminescence, 24 h; -100 = growth of slx-deleted rescue strain; growth activity, percent, % at 42 µM; 2,300 tested, under 10 active;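 active = Signal drops as the depositor expects, and the fitted half-maximal dose is no more than ten times the top valid tested dose; inconclusive = Poor fit, or a flat curve whose signal drops by 30% to 70%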;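 note: more negative values mean stronger growth rescue toward the control strain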
# Starred values were filed as active, the others as inactive; i = inactive; ? = inconclusive; . = not tested or not shown; + = active, no number. Sampled rows, rich in hits. Any-hit rate of the full collection: about 2.1%.
SMILES,HDAC3 inhib,IDE act,LANA-H2A inh,SUMO Mot1 rescue,IDE cell inh,Mot1 SUMO dose
CCOC(=O)Oc1ccc2oc(=O)cc(C)c2c1,-4,2,2,-15,2,.
O=c1c2ccccc2c2ccccc2c(=O)n1-c1ccccc1,-8,0,-3,413*,0,0
NS(=O)(=O)c1ccc(CCNC(=O)CCCn2ncn3c(cc4occc43)c2=O)cc1,5,-3,2,0,4,.
CC(=O)Nc1ccc(C(=O)NCCCOC(C)C)cc1,6,0,0,798*,3,0
CCOC(=O)C1=C(COC(=O)c2cccnc2SC)NC(=O)NC1C (stereo not given),2,3,-7,-8,-3,.
C/C(N)=C(/C#N)C(=O)CSc1nnc(-c2ccccc2)n1C,.,4,-2,539*,-1,0
Cc1ccc(CNC(=O)CCNS(=O)(=O)c2cccs2)cc1,-4,4,-3,+,8,1
Cc1ccccc1Nc1cc(=O)oc2ccccc12,0,0,0,370*,5,1
Cc1cccc(NC(=O)NC2CCCc3ccccc32)c1 (stereo not given),-2,3,-1,2,8,.
Cc1cc(C)n2nc(SCC(=O)NC3CCCC(C)C3C)nc2n1 (stereo not given),-3,0,2,517*,-1,0
CC1CCCN(C(=O)c2cc(N3C(=O)C4C5CCC(C5)C4C3=O)ccc2Cl)C1 (stereo not given),10,.,2,-5,-1,.
COCCCn1c2nc3ccccc3nc2c2c(=O)n(Cc3ccc(Cl)cc3)cnc21,-4,0,-1,425*,-2,0
COc1ccc(CCNC(=O)c2cc(-c3cccs3)on2)cc1OC,0,-1,-4,-1,3,.
COc1ccc(-c2nc3n(c(=O)c2C#N)CCS3)cc1OC,5,5,-9,22,-2,.
CC(C)CCNc1ncnc2c1nnn2Cc1ccccc1,8,4,-3,-5,1,.
CC(=O)Nc1cccc(OCC(=O)NS(=O)(=O)c2ccc(C)cc2)c1,-2,1,3,846*,1,-1
O=C(CCSc1ccccc1)NNC(=O)c1ccccc1F,4,-1,6,517*,0,0
O=C(Nc1ccc(S(=O)(=O)NC2=NCCCCC2)cc1)c1ccc(C(F)(F)F)cc1,0,1,-2,451*,0,-1
COc1cc(C(=O)OCc2nc3ccsc3c(=O)[nH]2)c([N+](=O)[O-])cc1OC,0,1,-4,-1,-2,.
CN(C)C(/C=C/Nc1cccc(Br)c1)=C(C#N)C#N,3,.,-6,433*,-2,1
O=C(CSc1nnc(-c2ccccc2O)o1)N1CCOCC1,.,-2,.,.,.,.
Cc1ccc(C)c(OCCCC(=O)N2CCOCC2)c1,3,6,-4,689*,-1,1
O=C(CCCSc1ccccc1)Nc1ccc(Cl)c(S(=O)(=O)N2CCOCC2)c1,8,-8,-2,2,0,.
NS(=O)(=O)c1cccc(NC(=O)c2cccnc2Oc2ccccc2)c1,-6,0,-4,936*,-9,0
O=C1CCN(Cc2ccccc2)CCN1CCOc1ccccc1,1,3,3,858*,0,0
SMILES,HDAC3 inhib,IDE act,LANA-H2A inh,SUMO Mot1 rescue,IDE cell inh,Mot1 SUMO dose
Cc1cc(C)nc(SCC2COc3ccccc3O2)n1 (stereo not given),-5,4,-3,393*,-5,1
Cc1ccc(C(=O)N/C(=C\c2cccs2)C(=O)NCCc2c[nH]c3ccccc23)cc1,5,-2,-2,494*,3,0
COc1ccc(CN(CC(=O)NCc2ccco2)C(=O)CCC(=O)Nc2nccs2)cc1,5,1,0,868*,-1,0
O=C(CSc1ncccn1)Nc1cccc(S(=O)(=O)N2CCOCC2)c1,-3,-3,-3,32,1,.
CC(=O)c1ccc(C(=O)N2CCCC(N3CCN(c4ccc(F)cc4)CC3)C2)s1 (stereo not given),-1,3,4,508*,3,0
Cc1cc(C)c(C(N)=O)c(SCC(=O)c2cc(C)n(-c3cc(C)on3)c2C)n1,-2,5,0,-15,3,.
Cc1cc(NC(=O)c2ccc(N3C(=O)CCC3=O)cc2)no1,-2,-2,-1,701*,4,0
Cc1cc(C)n(-c2nc(-c3cccc(Cl)c3)cs2)n1,5,6,1,434*,-3,1
O=S(=O)(Cc1ccccc1)N1CCN(c2ncccn2)CC1,10,-3,-5,399*,3,0
O=C(c1ccc(Br)cc1)C(CN1CCOCC1)c1ccccc1 (stereo not given),4,-3,-3,460*,1,-1
Cc1cc(C)n2nc(CCCCc3nc4nc(C)cc(C)n4n3)nc2n1,3,.,2,8,3,.
Cc1ccc(C)c(NC(=O)C(c2ccccc2)N2CCN(CC(=O)N3CCOCC3)CC2)c1 (stereo not given),4,5,0,-4,1,.
COc1cccc(NC(=O)CCc2nc(-c3ccccc3F)no2)c1,2,5,0,-19,-2,.
CCOC(=O)c1[nH]c2ccc(F)cc2c1NC(=O)CCN1CCSCC1,-9,1,-2,-29,-1,.
Cc1cc(NC(=O)c2ccccc2F)n(C(C)(C)C)n1,-3,.,-3,+,2,0
C=Cc1cc2c(cc1O)CCC1C2CCC2(C)C(O)CCC12 (stereo not given),.,8,.,.,.,.
C=CCNC(=S)Nc1ccc(Cl)cc1F,-2,1,0,150,0,.
N=c1sccn1CC(=O)Nc1cccc(S(N)(=O)=O)c1,.,1,2,489*,2,1
O=C(COC(=O)c1ccncc1)Nc1cc(S(=O)(=O)N2CCOCC2)ccc1Cl,.,1,.,.,1,.
CC(C)c1onc(C(=O)N(C)Cc2ccccc2)c1[N+](=O)[O-],2,0,1,726*,1,0
COc1ccc2c(c1)OC[C@H]1[C@H]2N2C(=O)c3cc(F)ccc3NC(=O)[C@@]2(C)[C@H]1c1ccccc1,9,0,8,+,0,0
Cc1ccc(NC(=O)CN2CCN(CCN=CC3=C(O)CC(C)(C)CC3=O)CC2)cc1,4,7,3,985*,-5,1
N#Cc1ccc(CN2CCN(C(=O)CNC(=O)Cc3ccccc3)CC2)cc1,.,6,.,.,.,.

# Compound activity from PubChem.
